Rows were chosen to be rich in hits. Some 22% of all compounds tested hit in one or more screens of this group.
Pf growth 48h: Primary qHTS for delayed death inhibitors of the malarial parasite plastid, 48 hour incubation. P. falciparum luciferase growth in erythrocytes, 48 h. Potency, µM (highest dose often 28.7 µM), hits mostly inhibitors. hit rate 5.9% among 310,000
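Luminescence readout; reporter = integrated firefly luciferase in P. falciparum. RBC culture at 2% hematocrit, 0.1% parasitemia final, 37 C/5% CO2; decreased signal taken as growth inhibition.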
CHX counter: Cycloheximide Counterscreen for Small Molecule Inhibitors of Shiga Toxin. max response, %. cell reporter, cycloheximide protein synthesis inhibition counterscreen. hit rate 12% among 300,000; in the data active = max response mostly above about 13%, no sharp cut-off; inactive = mostly below about 14%; also: read at 38.3 µM for the half of the compounds with a filed dose
Shiga inhibitor: A qHTS for Small Molecule Inhibitors of Shiga Toxin. Vero cells, Shiga toxin protein synthesis inhibition reporter. inhibition, % at 38.7 µM. hit rate 9.2% among 290,000; in the data active = inhibition mostly above about 28%, no sharp cut-off; inactive = mostly below about 43%
Pf growth 96h: Primary qHTS for delayed death inhibitors of the malarial parasite plastid, 96 hour incubation; P. falciparum luciferase reporter growth, 96 h; Potency, µM (top dose mostly 28.7 µM), actives largely listed as inhibitors; hit rate 6.9% among 320,000
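Readout is luminescence from an integrated firefly luciferase in P. falciparum. Red cells, 2% hematocrit and 0.05% parasitemia final, were cultured with compound through two parasite generations (96 hours) at 37 C, 5% CO2.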
LmPK inh: qHTS Assay for Inhibitors of Leishmania Mexicana Pyruvate Kinase (LmPK); Q27686; purified LmPK, Kinase-Glo ATP luminescence, 1 h; Potency, µM (series often up to 57.5 µM), most hits filed as inhibitors; hit rate 0.37% among 290,000; AID 1721, 2009
Target sequence (Q27686 whole entry, looked up): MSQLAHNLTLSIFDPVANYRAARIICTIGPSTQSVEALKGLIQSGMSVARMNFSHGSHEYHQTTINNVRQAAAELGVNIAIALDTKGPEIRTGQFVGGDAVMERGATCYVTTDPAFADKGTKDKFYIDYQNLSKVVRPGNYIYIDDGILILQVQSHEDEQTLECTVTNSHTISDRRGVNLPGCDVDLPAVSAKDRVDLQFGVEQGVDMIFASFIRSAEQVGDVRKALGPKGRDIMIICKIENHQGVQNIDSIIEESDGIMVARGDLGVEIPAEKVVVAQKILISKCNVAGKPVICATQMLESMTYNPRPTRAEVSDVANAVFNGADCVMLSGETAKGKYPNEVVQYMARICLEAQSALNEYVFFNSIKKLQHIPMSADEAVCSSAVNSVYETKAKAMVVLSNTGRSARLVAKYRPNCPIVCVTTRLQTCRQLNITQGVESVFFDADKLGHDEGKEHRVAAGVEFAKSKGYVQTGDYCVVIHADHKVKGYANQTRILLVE
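ATP generated from ADP (0.1 mM) and PEP (0.5 mM) by 0.1 nM LmPK over 1 h at room temperature (pH 7.2 imidazole buffer) was detected by coupled luciferase luminescence. Values were normalized to uninhibited and no-enzyme wells.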
Of the large screens only hits and unclear results are named; the others gave an inactive call; ! = a repeat was not active. Unless noted, calls follow the shape of the dose curve; as a rule, active = well fitted inhibition curve with a large enough effect; inconclusive = small, poorly fitted or top-dose-only effect, or another doubt; inactive = no such curve, though single readings can be large or run the other way.

Nc1ccccc1-c1nc2ccccc2[nH]c1=O	CHX counter 57.5, Shiga inhibitor 80.4
O=C(Nc1ccc(Cl)cc1)c1cc2c(cc1O)[nH]c1ccccc12	Pf growth 48h 10µM, Pf growth 96h inconclusive
COc1ccc(-c2nc3c(-c4ccccc4)cnn3cc2C)cc1F	Pf growth 48h inconclusive, Pf growth 96h inconclusive
COc1ccc(S(=O)(=O)N2CCCCC2)cc1NC(=O)CCNC(=O)c1ccco1	Pf growth 48h 9.3µM, Pf growth 96h inconclusive (no result: CHX counter, Shiga inhibitor, LmPK inh)
Cc1ccc(C(=O)NCCc2ccc(F)cc2)s1	CHX counter 59, Shiga inhibitor 58, Pf growth 96h inconclusive
CCCCCC(=O)N1CC2(CC(c3cccc(NC(=O)CC)c3)=NO2)C[C@H]1C(N)=O (some centres not stated)	none
Cc1ccc(N(CC(=O)N2CCCCCC2)S(C)(=O)=O)cc1Cl	Pf growth 96h 7.38µM (no result: Shiga inhibitor)
CC(C)c1nnc(SCC(=O)Nc2ccc3c(c2)OCCO3)n1C	none
COC(=O)c1cc2sc(Cl)cc2n1Cc1nc(-c2cccc(C)c2)oc1C	none (no result: Pf growth 48h)
COc1ccccc1C(=O)Nn1c(C)nc2ccccc2c1=O	none (no result: Pf growth 48h)
Cc1cccc2c1CC(C)(C)N=C2C1=C(O)CC(C)(C)CC1=O	Pf growth 48h inconclusive, Pf growth 96h 13µM
CC(C)c1ccc(C(=O)NNC(=O)C2C3CCC(C3)C2C(=O)O)cc1 (configuration not stated)	CHX counter 39, Shiga inhibitor 101
COc1ccc(C(CCNCc2ccc(N(C)C)cc2)c2ccccc2)cc1 (configuration not stated)	Pf growth 48h 14.7µM, Pf growth 96h inconclusive
CCN(CC)/C(N)=N/c1nc(C)cc(C)n1	none
Cc1ccc(C)c(S(=O)(=O)N2CCN(CC(=O)Nc3ccc4c(c3)OCCO4)CC2)c1	none (no result: Pf growth 96h)
Cc1nc(SCC(=O)NNC(=O)c2cccs2)[nH]c(=O)c1C	Pf growth 96h inconclusive
CC1(C)CC(=O)C=C(NNC(=O)c2ccc(N)cc2)C1	none
O=C(NCc1ccc2c(c1)CCO2)Nc1ccccc1	Pf growth 48h inconclusive, CHX counter 61, Shiga inhibitor 54
CCC(C)NC(=O)Cn1cnc2sc(C)c(S(=O)(=O)N3CCCCC3)c2c1=O (configuration not stated)	none
N#Cc1ccccc1NC(=O)Nc1ccc(Cl)cc1	none
CCOC(=O)c1cnc2ccccc2c1NCCO	Pf growth 96h inconclusive
O=C(CCc1ccccc1)NNC(=O)Nc1cccc(Cl)c1	CHX counter 17
CC(C(=O)O/N=C(\N)c1ccccn1)c1ccc([N+](=O)[O-])cc1 (configuration not stated)	CHX counter 39.8, Shiga inhibitor 70.2
COc1cccc2c1C(=O)c1c(O)c3c(c(O)c1C2=O)C[C@@](O)(C(C)=O)C[C@@H]3O[C@H]1C[C@H](N)[C@H](O)[C@H](C)O1	Pf growth 48h 0.37µM, Shiga inhibitor 42!, Pf growth 96h 0.59µM
O=S(=O)(Nc1ncn[nH]1)c1ccc(Cl)cc1	none
Cc1cc(NC(=O)c2ccc3nc(C)sc3c2)no1	CHX counter 43, Shiga inhibitor 195, Pf growth 96h inconclusive
CCCc1nc2ccccc2c(C(=O)OCC(=O)NCc2ccc3c(c2)OCO3)c1CC	Pf growth 48h 10µM, Pf growth 96h 8.3µM
Cc1ccc(NC(=O)C2CCCN(S(=O)(=O)c3c(C)noc3C)C2)nc1 (configuration not stated)	none
Cc1c(C(=O)Oc2ccc(F)cc2)sc2ncn(Cc3cccc(F)c3)c(=O)c12	none
O=C(NC1CCCCC1)N1CCC(c2nc3ccccc3[nH]2)CC1	none
O=C(CSc1nnc(-c2ccc(Cl)s2)o1)N1CCCc2ccccc21	none
CCCN1CCN(CC(=O)NCC(=O)Nc2cccc(C)c2C)CC1	none (no result: CHX counter, Shiga inhibitor, LmPK inh)
COc1ccc(OC)c(NC(=O)c2cccc(S(=O)(=O)N(Cc3ccccc3)c3ccccc3OC)c2)c1	Pf growth 48h 14.7µM, Pf growth 96h 7.38µM
CCCC(O)(c1ccc(Cl)cc1)C(CN1CCOCC1)c1ccccc1 (configuration not stated)	Pf growth 96h inconclusive (no result: Pf growth 48h)
COC(=O)c1sc(NC(=S)NC(=O)c2ccccc2F)nc1C	CHX counter 51, Shiga inhibitor 160
Oc1ccc(/C=N/Nc2ncnc3c2ncn3Cc2ccccc2)cc1O	Pf growth 48h inconclusive, Pf growth 96h inconclusive
CCN(/C(N)=N/c1nc(C)cc(C)n1)c1ccccc1	CHX counter 13.4
COc1ccc(OCC(=O)Nc2cc3c(cc2C(=O)O)OCCCO3)cc1	none
CC(=O)NS(=O)(=O)c1ccc(NC(=S)NC(=O)Cc2ccccc2)cc1	none
O=C(NCc1ccco1)c1cnc2sccn2c1=O	none
CCOC(=O)C1=C(COC(=O)c2ccc([N+](=O)[O-])o2)NC(=O)NC1C (configuration not stated)	none (no result: CHX counter, Shiga inhibitor, LmPK inh)
CC1=C(C(=O)Nc2ccc(C)cc2)C(c2cccs2)NC(=S)N1 (configuration not stated)	CHX counter 19
O=S(=O)(c1ccc2ccccc2c1)N1CCN(C(=S)Nc2ccccc2F)CC1	Pf growth 48h 1.7µM, Pf growth 96h 3.3µM
O=C(Nc1cccc(Cl)c1)Nc1cnccn1	Pf growth 48h inconclusive
CCc1ccccc1NC(=O)Nc1cccc(F)c1	none
C=CCc1cccc2cc(C(=O)N3CCN(C(=O)c4ccccc4)CC3)c(=O)oc12	Pf growth 48h inconclusive
CCOC(=O)Cn1cc(/C=C(\C#N)C(=O)N2CCOCC2)c2ccccc21	CHX counter 10.3, Shiga inhibitor 74.0
Cc1ccc(C)c(NC(=O)c2cc(-c3ccccc3O)n[nH]2)c1	Pf growth 48h inconclusive, CHX counter 29, Shiga inhibitor 59, Pf growth 96h inconclusive
O=C1c2ccccc2C(Nc2ccc(S(=O)(=O)N3CCOCC3)cc2)N1Cc1ccco1 (configuration not stated)	Pf growth 96h 8.3µM (no result: Pf growth 48h)
COc1cc(-c2nnc(-c3ccncc3)o2)ccc1OCc1ccccc1	none
CN(C)S(=O)(=O)c1cccc(NC(=O)c2ccc(Sc3nncn3C)c([N+](=O)[O-])c2)c1	Pf growth 48h inconclusive, Pf growth 96h inconclusive
O=C(O)Cc1sc(Nc2cccc3ccccc23)nc1-c1ccc(Cl)cc1	Pf growth 48h inconclusive, CHX counter 20
Cc1nc2ccccc2[nH]c1=O	none
CC(=O)Nc1ccc(S(=O)(=O)Nc2cccc(NC(=O)c3ccco3)c2)cc1	none
COc1ccc(-c2cn[nH]c2-c2ccc(OCc3ccc(F)cc3)cc2O)cc1OC	Pf growth 48h 10µM

Source: PubChem (National Center for Advancing Translational Sciences (NCATS))
